CYP2C19 act – human CYP2C19 activators, primary screen, biochemical, luminescence; Cytochrome P450 2C19 (Homo sapiens), P33261; recombinant CYP2C19, luciferin-H EGE luminescence; stronger effect = higher value; 0 = fully inhibited enzyme, 1 = untreated enzyme; activation factor at 5 µM; 96,000 tested, under 10 active; AID 1025, 2008;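 active means activation factor of at least 2 at 5 µM in the primary screen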
PostGolgi ctrl – growth inhibition of yeast control strain, primary screen, counter-screen for post-Golgi transport modulator project; efflux-deficient yeast background strain, growth absorbance A615, 16 h; inhibition, % at 10 µM; hit rate 5% among 98,000
CYP2C19 inh – blockers of cytochrome P450 2C19 activity – biochemical, luminescence, ADME assay, primary screen; hit rate 21% among 96,000; AID 778, 2007; inhibition, % at 5 µM; P33261; CYP2C19 Supersomes, luciferin-H EGE luminescence, 30 min;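 active means CYP2C19 inhibition above a set limit at 5 µM in the primary screen, cut at about 50% in these data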
CYP2C9 act – human CYP2C9 activators, primary screen, biochemical, luminescence; recombinant CYP2C9, luciferin-H conversion; stronger effect = higher value; factor 1 = untreated enzyme, 0 = blocked; hit rate 1.4% among 96,000; activation factor at 5 µM; Cytochrome P450 2C9 (Homo sapiens), P11712;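 active means activation factor of 2 or more for CYP2C9 at a 5 µM dose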
Target sequence (P11712 whole entry, looked up): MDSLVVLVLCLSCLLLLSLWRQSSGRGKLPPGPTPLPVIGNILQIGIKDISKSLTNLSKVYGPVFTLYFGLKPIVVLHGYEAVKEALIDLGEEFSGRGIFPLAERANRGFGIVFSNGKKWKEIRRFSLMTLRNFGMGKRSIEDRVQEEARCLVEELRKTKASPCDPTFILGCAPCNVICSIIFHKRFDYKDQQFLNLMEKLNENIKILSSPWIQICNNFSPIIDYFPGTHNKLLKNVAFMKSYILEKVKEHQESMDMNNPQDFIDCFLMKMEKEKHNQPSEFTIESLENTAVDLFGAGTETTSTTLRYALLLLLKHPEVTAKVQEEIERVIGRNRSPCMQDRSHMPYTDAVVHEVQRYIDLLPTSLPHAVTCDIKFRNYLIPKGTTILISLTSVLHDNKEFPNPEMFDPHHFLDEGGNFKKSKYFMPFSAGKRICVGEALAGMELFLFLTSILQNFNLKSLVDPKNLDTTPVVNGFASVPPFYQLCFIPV
PostGolgi yeast – phenotypic screen on post-Golgi transport, primary screen. post-Golgi transport phenotypic cell assay. inhibition, % at 10 µM. hit rate 0.9% among 98,000;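 further: yeast cells grown in 1536-well plates; yeast grown about 18 h at 30C before absorbance read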
CYP2C9 inhib – blockers of cytochrome P450 2C9 activity – biochemical, luminescence, ADME assay, primary screen. inhibition, % at 5 µM. hit rate 20% among 96,000. CYP2C9 Supersomes, luciferin-H conversion;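 active means blocking of liver enzyme CYP2C9 beyond about 50% at 5 µM, limit read from the data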
Of the large screens only hits and unclear results are named; the others gave an inactive call. A selection: hits, their analogues and other compounds. The true share with any hit is near 32%. Unless noted, no stated cut-off is given here; in the data, active means inhibition above about 30%; inactive means the rest.

Cc1ccc(NS(=O)(=O)c2cc(C(=O)NCCSC3CCCCC3)ccc2C)cc1	CYP2C9 inhib 54
CCOC(=O)N1CCC(NC(=O)C2CCN(S(=O)(=O)N3CCCC3)CC2)CC1	none
COc1ccc(NS(=O)(=O)c2cc(OC)ccc2NC(=O)c2cc(C)oc2C)cc1	CYP2C19 inh 91
Cc1ccc(S(=O)(=O)N2CCN(C(=O)CN3CCOCC3)C2c2ccccc2)cc1 (stereo not given)	none
CCCCn1c(N(CCOC(C)=O)C(C)=O)nc2ccccc21	none (no result: CYP2C19 act, CYP2C19 inh, CYP2C9 act, CYP2C9 inhib)
CCOc1ccc(C2CC(=O)NC(SCC(=O)OC)=C2C#N)cc1 (stereo not given)	CYP2C9 inhib 69
Nn1cnnc1SCC(=O)Nc1ccc(C2CCCCC2)cc1	none
CCOC(=O)Cc1csc(N)n1	none
C#CCSc1nnc(-c2cc3c(C(F)(F)F)nn(C)c3s2)n1C	none
Cc1ccc(S(=O)(=O)Nc2ccccc2-c2ccccc2)cc1	CYP2C19 inh 58
CNC(=O)C1CC(=O)N(c2ccc(C)cc2)C1 (stereo not given)	none
O=C(CC(=O)NN=C1CCCC1)NCCc1ccccc1	none
CC(C)(C)C1=Nn2c(nnc2C2CCCCC2)SC1	CYP2C19 inh 68
CCCc1[nH][nH]c(=O)c1C(c1ccc(Br)cc1)C(C#N)C#N (stereo not given)	CYP2C9 inhib 61
C=CCNC(=O)C1CC(=O)N(c2ccc(OCC(=O)Nc3cccc(OC)c3)cc2)C1 (stereo not given)	CYP2C9 inhib 56
Cc1[nH]nc(N=CC2=C(O)CC(c3ccco3)CC2=O)c1-c1ccc(Cl)cc1 (stereo not given)	none
CC(Sc1nnc(-c2ccc(Cl)cc2)n1C)C(N)=O (stereo not given)	none
O=C(Nc1cccnc1)c1cccs1	none
Brc1ccc(OCc2ccccc2)c(CNCc2ccncc2)c1	PostGolgi ctrl 95, CYP2C19 inh 99, PostGolgi yeast 101, CYP2C9 inhib 84
Cc1nc2ccc(S(=O)(=O)NCC(=O)N3CCc4ccccc43)cc2s1	none
CCOC(=O)C1=C(C)NC(C)=C(C(=O)OCC)C1C(=O)OCC(=O)N1CCc2ccccc21	CYP2C9 inhib 82
COC(=O)c1nnc(-c2ccccc2)c(-c2ccccc2)n1	none
COc1ccccc1NC(=O)c1ccc(Br)o1	CYP2C9 act 2.4
CC(C)C(C)(C#N)NC(=O)CSc1ncnc2sc(-c3ccccc3)cc12 (stereo not given)	PostGolgi ctrl 40.2, CYP2C19 inh 96.4, CYP2C9 inhib 83.2
CC(C)NC(=O)C1CCCN(S(=O)(=O)c2ccc(-n3cnnn3)cc2)C1 (stereo not given)	CYP2C9 inhib 50.7
CC(/C=C\c1cccnc1)=C/C(=O)O	none
CNS(=O)(=O)c1cccc(C(=O)Nc2cccc(Cl)c2)c1	CYP2C19 inh 70, CYP2C9 inhib 62
CCn1c(NCc2ccc3c(c2)OCO3)nc2ccccc21	CYP2C19 inh 73
COc1ccc(-n2cnc3cc(NS(=O)(=O)c4ccc(C)cc4)ccc32)cc1	CYP2C19 inh 91, CYP2C9 inhib 98
Cc1cc(NC(=O)c2noc3c2CCCC3)no1	none
C=CCn1c(CSc2nc3ccccc3s2)nnc1SCC(=O)OCC	CYP2C19 inh 77
Cc1cc(S(=O)(=O)N2CCN(c3c(C)cccc3C)CC2)ccc1F	CYP2C19 inh 97, CYP2C9 inhib 98
Cc1noc(C)c1CSc1nnc(-c2ccncc2)n1-c1cccc(Cl)c1C	CYP2C19 inh 100, CYP2C9 inhib 94
C=CCC(NC(C)c1ccccc1)c1ccco1 (stereo not given)	none
CC(=O)Nc1nc(C=C(Cl)Cl)cs1	PostGolgi ctrl 33
Cn1c(CO)cnc1SCc1ccc([N+](=O)[O-])cc1	CYP2C19 inh 65
Cc1ccc(-n2nnnc2SC(C)C(=O)Nc2ccc(Cl)cn2)cc1 (stereo not given)	none
COc1ccc2nc(SCC(=O)c3ccco3)[nH]c2c1	none
N#CCSc1nnc2ccc3ccccc3n12	none
Cc1c(C(=O)O)oc2ccc(S(=O)(=O)NCCC3=CCCCC3)cc12	none (no result: CYP2C19 act, CYP2C19 inh, CYP2C9 act, CYP2C9 inhib)
CCOC(=O)C1CCN(CC(O)COc2ccc(C(C)(C)C)cc2)CC1 (stereo not given)	PostGolgi ctrl 59, CYP2C19 inh 56
Cc1ccc(NC(=O)c2c(C(F)(F)F)nn(C)c2SCc2cccc(C(F)(F)F)c2)cc1C	CYP2C9 inhib 91.9
COc1ccccc1C(=O)N1CCC(C(=O)c2ccc(F)cc2)CC1	none
C=CCn1c(CCNC(=O)c2cccs2)nnc1SCC(=O)c1ccc(Cl)cc1	CYP2C19 inh 78, CYP2C9 inhib 79
CCOC(=O)c1ccc(NC(=O)CCc2ccc(C)o2)cc1	CYP2C9 inhib 55
Cc1ccc2[nH]c(=O)c(CN(Cc3nnnn3C3CCCC3)C3CCCCC3)cc2c1	none
Cc1oc2ccc(OCc3ccccc3F)cc2c1C(=O)O	none
O=C(O)c1ccc(S(=O)(=O)Nc2ccc(F)c(Cl)c2)cc1	none
COc1cc(Cl)c(C)cc1NC(=O)COc1cc(C)nc(C(C)C)n1	CYP2C9 inhib 51
COc1ccc(N2CCN(C(=O)CN3C(=O)C4CC=CCC4C3=O)CC2)cc1 (stereo not given)	none
COc1ccc(NC(=O)Cn2c(-c3ccccc3)cn(-c3ccc(C)cc3)c2=O)cc1	none
N#CC1=C(SCC(=O)Nc2cccc3cccnc23)NC(=O)C(C#N)C12CCCCC2 (stereo not given)	CYP2C19 inh 78.3, CYP2C9 inhib 91.3
CCC(=O)N1CCc2cc(S(=O)(=O)CCC(=O)Nc3ccc(F)c(F)c3)ccc21	CYP2C9 inhib 52
CCOC(=O)c1ccccc1NC(=O)CN(c1ccccc1C)S(C)(=O)=O	CYP2C19 inh 96, CYP2C9 inhib 78
O=C(NCc1ccccc1)C12CC3CC(CC(C3)C1)C2	none
CC1(C)NC(=O)N(CC(O)COc2ccccc2-c2ccccc2)C1=O (stereo not given)	CYP2C19 inh 99, CYP2C9 inhib 87
COc1ccc2c(C)cc(N3CCOCC3)nc2c1	none
Cc1cc(NC(=O)CSc2nnnn2Cc2ccccc2)no1	none (no result: CYP2C19 act, CYP2C19 inh, CYP2C9 act, CYP2C9 inhib)
Cc1cc(=O)[nH]c(N2CCCC2)n1	none
